Compound activity: PubChem, several laboratories
TWEAK-Fn14 inh: inhibitors of TWEAK-Fn14 signaling, primary screen, luciferase reporter cells, uHTS; TWEAK-stimulated Fn14 reporter cells, luciferase luminescence, 8 h; inhibition, % at 10 µM; 360,000 tested, 2% active; AID 1159606, 2016; in the data active means inhibition above about 50%
EWS-Fli block: EWS/Fli-driven NR0B1 reporter inhibitors, primary screen, A673 cells, NR0B1 luciferase, luminescence, MLPCN library. viability-normalised. 350,000 tested, 0.67% active. inhibition, % at 12.6 µM;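 active means mean inhibition of at least 50% after viability correction, with every replicate also passing that limit; inconclusive means mean reaches 50% but only one of two replicates passes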;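 further: firefly luciferase signal divided by Alamar Blue viability fluorescence both relative to DMSO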
TROY signal inh: inhibitors of TROY-driven NF-kB signaling, primary screen, Q293 LMP1-TROYcd cells, NF-kB luciferase, uHTS. Q293 LMP1-TROYcd NF-kB luciferase reporter, 4 h. 360,000 tested, 0.98% active. inhibition, % at 10 µM;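 active means compounds whose plate-normalised and pattern-corrected inhibition of the luciferase reporter signal at the single screening dose is 50% or more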
LMP1 NFkB inh: EBV LMP1-driven NF-kappaB luciferase reporter inhibitors, primary screen, cell-based, luminescence, single point | AID 504558, 2011 | LMP1-induced NF-kappaB luciferase reporter cells | 350,000 tested, 0.69% active | inhibition, % at 12.5 µM; in the data active means inhibition above about 41%; inconclusive means no clear call, values can overlap the other calls
LGR2 inh: inhibitors of bursicon-induced LGR2 CRE-luciferase signal, primary screen, cell-based, HEK293, CRE-luciferase reporter, bursicon stimulation. inhibition, % at 9.99 µM. 380,000 tested, 0.35% active. Drosophila bursicon receptor LGR2 (rickets). bursicon-stimulated, 4 h;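 active means drop in luminescence signal, shown as inhibition above about 50% in the replicate tests, limit read from the data, passing the limit was not always enough; inconclusive means probably only some replicates passing the limit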;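 further: agonist challenge used bursicon conditioned medium at about half maximal strength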
Numbers stand for hits; . = inactive; ? = inconclusive; / = no result given. In the library only some 2.5% were active in any assay of this set; here they are far more common.

SMILES	TWEAK-Fn14 inh	EWS-Fli block	TROY signal inh	LMP1 NFkB inh	LGR2 inh
N#Cc1cccc(NC(=O)COC(=O)c2cc(S(=O)(=O)Nc3ccccc3Cl)ccc2O)c1	.	.	.	.	.
COc1ccc(C(=O)Nc2cccc3c2CCCC3)cc1	.	.	.	.	.
CCOC(=O)c1ccc2nc(Nc3nc4ccc(F)cc4s3)sc2c1	99	80	87	.	.
CCCNC(=O)N1[C@@H]2Cn3c(ccc(-c4cccc(OC)c4)c3=O)[C@H]1[C@@H](C(=O)NCC)[C@@H]2CO	/	.	/	/	.
Cc1cc(C(=O)Nc2ccc(N3CCCCC3)cc2)no1	72.8	.	.	.	?
Cc1cc(/C=C(\C#N)C(=O)Nc2ccc(F)cc2)c(C)n1-c1ccc(N2CCOCC2)c([N+](=O)[O-])c1	53	/	.	.	.
Cc1ccc(N2Cc3ccccc3C2=O)cc1	53	.	.	.	.
CCCc1sc(N/N=C/c2ccccn2)nc1-c1ccc(Br)cc1	.	.	.	59.0	.
Cc1c(C(=O)NCc2ccc3c(c2)OCO3)oc2ccc(S(=O)(=O)N3CCC(C)CC3)cc12	59.0	/	.	.	/
O=C(CCn1ccc2cc(S(=O)(=O)N3CCCC3)ccc21)NCCc1ccccc1	.	/	.	72	.
COc1ccc(CC(=O)N/N=C/c2cc(Br)cs2)cc1OC	66.9	.	.	.	.
CCOC(=O)c1c(-c2ccc(C)o2)csc1NC(=O)CN1CCN(CC)CC1	.	/	.	.	/
CS(=O)(=O)CCC(C(=O)Nc1ccc2c(c1)OCO2)N1Cc2ccccc2C1=O (stereo not given)	.	.	.	60	.
CCCNC(=O)Cn1cnc2sc(C(=O)Nc3ccc4c(c3)OCO4)c(C)c2c1=O	.	.	.	.	.
CO[C@@H]1CN(C)C(=O)c2ccc(NS(=O)(=O)CC(F)(F)F)cc2OC[C@H](C)N(C(=O)NC(C)C)C[C@H]1C	/	.	/	/	.
C=CCn1c(SCc2ccc3nonc3c2)nnc1-c1cccs1	.	/	.	71	/
NC(=S)NN=Cc1nccc2c(C(F)(F)C(F)(F)C(F)(F)F)cccc12	.	.	.	82	.
COc1cccc(-c2cc(C(=O)Nc3ccccc3)c3ccccc3n2)c1	.	.	.	/	.
O=C(C[C@H]1C[C@@H]2c3cc(NS(=O)(=O)c4ccc(F)cc4)ccc3O[C@@H]2[C@H](CO)O1)NCCc1ccccc1	/	.	/	/	.
C[C@@H]1CN([C@@H](C)CO)S(=O)(=O)c2ccc(-c3cccc(C(=O)N(C)C)c3)cc2O[C@H]1CN(C)C	/	.	/	/	.
CCOc1ccc(-c2nnn(CC(=O)NCc3ccco3)n2)cc1	.	/	.	.	/
CCc1ccc(-c2nc(CSCC(=O)NCCCN3CCCC3=O)c(C)o2)cc1	84	/	.	.	/
CC(=O)c1ccc(OCC(O)Cn2nnc3ccccc32)cc1 (stereo not given)	.	.	.	.	.
C[C@@H]1CN([C@@H](C)CO)C(=O)Cc2cc(NC(=O)CCCN(C)C)ccc2O[C@H]1CN(C)S(=O)(=O)c1cccs1	/	.	/	/	.
COc1ccc(Nc2nnc(SCC(=O)/C=C3/N(C)c4ccccc4C3(C)C)s2)cc1	70.7	/	.	.	.
SMILES	TWEAK-Fn14 inh	EWS-Fli block	TROY signal inh	LMP1 NFkB inh	LGR2 inh
O=C(Nc1ccccc1)C1Cc2c(-c3ccc(Cl)cc3)ccnc2O1 (stereo not given)	.	.	.	/	.
Cc1ccc(S(=O)(=O)Nc2ccc3c(c2)C(=O)N([C@@H](C)CO)C[C@@H](C)[C@@H](CN(C)C(=O)NC(C)C)OCCCC[C@@H](C)O3)cc1	/	.	/	/	.
COc1cc(C2c3cc4c(cc3C(OC3OC5COC(c6cccs6)OC5C(O)C3O)C3COC(=O)C23)OCO4)cc(OC)c1O (stereo not given)	.	60	.	75	.
Cc1c(C(c2cc3c(cc2Br)OCO3)c2c(C)n(C)n(-c3ccccc3)c2=O)c(=O)n(-c2ccccc2)n1C	64	.	.	.	.
O=C(NCc1ccco1)C1Cc2c(-c3cccc(F)c3)ccnc2O1 (stereo not given)	.	54	.	/	.
O=C(NCc1ccccc1)C1Cc2c(-c3ccc(Cl)cc3)ccnc2O1 (stereo not given)	.	60	.	/	.
C[C@H]1CN([C@@H](C)CO)S(=O)(=O)c2ccc(C#CCN(C)C)cc2O[C@@H]1CN(C)C(=O)Nc1ccccc1F	/	.	/	/	.
CC(C)(C)c1ccc(Oc2ccc(NC(=O)c3ccco3)cn2)cc1	78	.	.	.	.
CC(=O)c1cccc(NC(=O)c2ccc3c(c2)CCN3S(=O)(=O)c2ccccc2)c1	74	.	.	.	.
O=C(Nc1cccc(F)c1)N1CCCCN2[C@H](CO)[C@H](c3ccc(-c4ccccc4F)cc3)[C@H]2C1	/	59	/	/	.
CC1=C(C(=O)Nc2ccccc2)C(c2ccco2)C(C#N)=C(SCC(=O)Nc2cccc(C)c2C)N1 (stereo not given)	.	/	.	.	.
